From PubChem BioAssay (EPA / NIEHS)
The source made the active and inactive calls. Rule for the calls: active = hit-call score of the fitted dose curve at least 0.9, where 1 is the maximum; inactive = score below 0.9.

read-out: Interleukin 6 Receptor (IL6R), IL6R (gene 3570); test: LTEA_HepaRG_IL6R: Life Technologies and Expression Analysis (LTEA) Assay for Interleukin 6 Receptor (IL6R) using HepaRG (AID 2283510); conditions: mRNA level, 48 h; actives raise or lower the signal;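 for AC50: TaqMan qRT-PCR signal normalized to ACTB GAPDH and POLR2A housekeeping genes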
How it was run: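 In this HepaRG screen, test chemicals act on cells for 48 h at up to 100 uM (eight half-log points, duplicate wells). IL6R expression is quantified by qRT-PCR after normalization to ACTB, GAPDH and POLR2A, with DMSO as baseline.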

outcome, inactive:
O=C(O)c1[nH]n(-c2ccc(S(=O)(=O)O)cc2)c(=O)c1N=Nc1ccc(S(=O)(=O)O)cc1
CCCCCCCCCCCCCCOS(=O)(=O)O
CC(=O)O
CC(C)COC(=O)CCCCC(=O)OCC(C)C
CC(C)(C)c1ccccc1
CCCCCCCCCC[N+](C)(C)[O-]
c1ccc2occc2c1
CC(=O)OCC(COC(C)=O)OC(C)=O
Oc1ccc(O)cc1
O=C(O)CC(O)(CC(=O)O)C(=O)O
NC=O
CC(COCC(C)OC(=O)c1ccccc1)OC(=O)c1ccccc1 (stereo unspecified)
Cc1cn([C@H]2C=C[C@@H](CO)O2)c(=O)[nH]c1=O
CCN(CC)CCOc1ccc(C(=C(Cl)c2ccccc2)c2ccccc2)cc1
NCCOCCOCCN
C/C=C/c1ccc(OC)cc1
N[C@@H](Cc1c[nH]c2ccccc12)C(=O)O
CSc1ccc(Oc2ccc(S(N)(=O)=O)cc2CN(C)C)cc1C
OCC(O)CO
CC(=O)[C@@]1(O)CC[C@H]2[C@@H]3CCC4=CC(=O)CC[C@]4(C)[C@H]3CC[C@@]21C
O=C(Oc1ccccc1)c1cccc(C(=O)Oc2ccccc2)c1
CC(=O)CC(c1ccccc1)c1c(O)c2ccccc2oc1=O (stereo unspecified)
C#CC(O)C(CC)CCCC (stereo unspecified)
COc1ccc(OC(F)(F)F)cc1CN[C@H]1CCCN[C@H]1c1ccccc1
CCCCC(CC)COP(=O)(OCC(CC)CCCC)OCC(CC)CCCC (stereo unspecified)
CCC(C)N(C)C(=O)c1cc2ccccc2c(-c2ccccc2Cl)n1 (stereo unspecified)

AC50, active:
CC(C)NCC(O)c1ccc(O)c(O)c1 (stereo unspecified) 9.92 µM
COc1ccc(C(=O)Nc2nc3ccccc3c(NCc3ccccc3)c2C#N)cc1 4.44 µM
COC(=O)[C@H]1[C@H]2C[C@@H]3c4[nH]c5cc(OC)ccc5c4CCN3C[C@H]2C[C@@H](OC(=O)c2cc(OC)c(OC)c(OC)c2)[C@@H]1OC 42.2 µM
CCc1nc(N)nc(N)c1-c1ccc(Cl)cc1 26.7 µM

read-out: Potassium channel subfamily K member 1 (KCNK1), KCNK1 (gene 3775); test: LTEA_HepaRG_KCNK1: Life Technologies and Expression Analysis (LTEA) Assay for Potassium channel subfamily K member 1 (KCNK1) using HepaRG (AID 2283511); conditions: mRNA level, 48 h; actives raise or lower the signal
How it was run: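 Human HepaRG cultures receive test chemicals for 48 h in 0.5% DMSO, top concentration 100 uM with half-log dilutions. Induction or suppression of KCNK1 mRNA relative to DMSO is derived by bidirectional fitting of qRT-PCR data.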

outcome, inactive:
CC(C)COC(=O)CCCCC(=O)OCC(C)C
CC(C)NCC(O)c1ccc(O)c(O)c1 (stereo unspecified)
CCCCCCCCCC[N+](C)(C)[O-]
c1ccc2occc2c1
COc1ccc(C(=O)Nc2nc3ccccc3c(NCc3ccccc3)c2C#N)cc1
NC=O
CCN(CC)CCOc1ccc(C(=C(Cl)c2ccccc2)c2ccccc2)cc1
NCCOCCOCCN
N[C@@H](Cc1c[nH]c2ccccc12)C(=O)O
CSc1ccc(Oc2ccc(S(N)(=O)=O)cc2CN(C)C)cc1C
CCc1nc(N)nc(N)c1-c1ccc(Cl)cc1
O=C(Oc1ccccc1)c1cccc(C(=O)Oc2ccccc2)c1
CC(=O)CC(c1ccccc1)c1c(O)c2ccccc2oc1=O (stereo unspecified)
C#CC(O)C(CC)CCCC (stereo unspecified)
CCCCC(CC)COP(=O)(OCC(CC)CCCC)OCC(CC)CCCC (stereo unspecified)
CCC(C)N(C)C(=O)c1cc2ccccc2c(-c2ccccc2Cl)n1 (stereo unspecified)

read-out: Keratin 19 (KRT19), KRT19 (gene 3880); test: LTEA_HepaRG_KRT19: Life Technologies and Expression Analysis (LTEA) Assay for Keratin 19 (KRT19) using HepaRG (AID 2283512); conditions: mRNA level, 48 h; actives raise or lower the signal
How it was run: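 Differentiated human HepaRG cells, plated 48 h, were exposed in duplicate for 48 h in serum-free induction medium to eight half-log concentrations up to 100 uM in 0.5% DMSO. KRT19 mRNA was quantified by qRT-PCR, normalized to ACTB, GAPDH and POLR2A, and fitted bidirectionally versus DMSO.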

outcome, inactive:
O=C(O)c1[nH]n(-c2ccc(S(=O)(=O)O)cc2)c(=O)c1N=Nc1ccc(S(=O)(=O)O)cc1
CCCCCCCCCCCCCCOS(=O)(=O)O
CC(=O)O
CC(C)COC(=O)CCCCC(=O)OCC(C)C
CC(C)(C)c1ccccc1
CCCCCCCCCC[N+](C)(C)[O-]
c1ccc2occc2c1
CC(=O)OCC(COC(C)=O)OC(C)=O
Oc1ccc(O)cc1
O=C(O)CC(O)(CC(=O)O)C(=O)O
NC=O
CC(COCC(C)OC(=O)c1ccccc1)OC(=O)c1ccccc1 (stereo unspecified)
Cc1cn([C@H]2C=C[C@@H](CO)O2)c(=O)[nH]c1=O
CCN(CC)CCOc1ccc(C(=C(Cl)c2ccccc2)c2ccccc2)cc1
NCCOCCOCCN
C/C=C/c1ccc(OC)cc1
COC(=O)[C@H]1[C@H]2C[C@@H]3c4[nH]c5cc(OC)ccc5c4CCN3C[C@H]2C[C@@H](OC(=O)c2cc(OC)c(OC)c(OC)c2)[C@@H]1OC
N[C@@H](Cc1c[nH]c2ccccc12)C(=O)O
OCC(O)CO
CC(=O)[C@@]1(O)CC[C@H]2[C@@H]3CCC4=CC(=O)CC[C@]4(C)[C@H]3CC[C@@]21C
O=C(Oc1ccccc1)c1cccc(C(=O)Oc2ccccc2)c1
CC(=O)CC(c1ccccc1)c1c(O)c2ccccc2oc1=O (stereo unspecified)
C#CC(O)C(CC)CCCC (stereo unspecified)
COc1ccc(OC(F)(F)F)cc1CN[C@H]1CCCN[C@H]1c1ccccc1
CCCCC(CC)COP(=O)(OCC(CC)CCCC)OCC(CC)CCCC (stereo unspecified)
CCC(C)N(C)C(=O)c1cc2ccccc2c(-c2ccccc2Cl)n1 (stereo unspecified)

AC50, active:
CC(C)NCC(O)c1ccc(O)c(O)c1 (stereo unspecified) 0.149 µM
COc1ccc(C(=O)Nc2nc3ccccc3c(NCc3ccccc3)c2C#N)cc1 12.9 µM
CSc1ccc(Oc2ccc(S(N)(=O)=O)cc2CN(C)C)cc1C 50 µM
CCc1nc(N)nc(N)c1-c1ccc(Cl)cc1 75.5 µM
